Assay outcomes as filed in PubChem.
Hits are enriched below; roughly 3.3% of the tested compounds scored in any of these assays.
esBAF inh – Bmi1 luciferase reporter increase in mESCs, primary screen, esBAF inhibitor project, mouse ES cells, Bmi1 luciferase knock-in, single point. 24 h; 100% = twice the neutral-well signal. reporter increase, % at 12.5 µM. 350,000 tested, 2% active. AID 602393, 2012; in the data active = activation above about 40%;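 also: a rise in the Bmi1 reporter signal indicates esBAF inhibition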
Wnt act – Wnt/beta-catenin pathway activators, primary screen, cell-based, plate reader, single point; Wnt/beta-catenin reporter cell assay, activator; activation, % at 9.35 µM; 300,000 tested, 1.2% active; AID 743398, 2014; in the data active = activation above about 30%, passing the limit was not always enough
FXN GAA850 act – FXN promoter activators, primary screen, cell-based, luciferase luminescence, HEK293 lucGAA850 | activation, % at 6 µM | AID 540364, 2011 | HEK293 lucGAA850 FXN promoter luciferase reporter, 24 h; percent of 10 µM SAHA response | 360,000 tested, 0.56% active;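 active = activation above the average of all compounds screened plus 3 SD, cutoff fixed separately per campaign, cut at about 7.5% in these data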
MITF TRPM1 HTS – activators of MITF-driven TRPM1 promoter reporter, primary screen, cell-based, SK-MEL-5, luciferase, single point; AID 588334, 2011; 300,000 tested, 0.75% active; activation, % at 12.5 µM; SK-MEL-5 TRPM1-promoter luciferase, 24 h; % of positive control, neutral wells = 0;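 active = mean activation of at least 80% with every replicate also reaching 80%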
Statin myotox sup – suppressors of statin myotoxicity in C2C12 myotubes, primary screen, cell-based, single point, plate reader; 330,000 tested, 0.78% active; rescue of ATP level, % at 7.49 µM; C2C12 myotubes + simvastatin, ATP luminescence, 48 h; scaled: DMSO 0, geranylgeraniol control 100;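 active = mean ATP rescue above about 67%, or every replicate alone reaching that limit, limit read from the data, passing the limit was not always enough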;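 also: myotubes were challenged with 10 µM simvastatin during compound exposure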
Each line names hits and unclear results; the compound was inactive in the other large screens.

CC(C)C#Cc1ccc2c(c1)O[C@H](CN(C)C(=O)c1cccc(F)c1)[C@@H](C)CN([C@H](C)CO)S2(=O)=O	none (no result: Wnt act, FXN GAA850 act, MITF TRPM1 HTS)
Brc1ccc(OCc2nc3ccccc3[nH]2)cc1	esBAF inh inconclusive, Wnt act 35.9, MITF TRPM1 HTS 99.7
COCC#Cc1cnc2c(c1)C(=O)N([C@@H](C)CO)C[C@@H](C)[C@@H](CN(C)C(=O)c1ccc(F)cc1)O2	none (no result: Wnt act, FXN GAA850 act, MITF TRPM1 HTS)
O=C(O)C[C@H]1C[C@H]2c3cc(NC(=O)CC4CC4)ccc3O[C@H]2[C@@H](CO)O1	none (no result: Wnt act, FXN GAA850 act, MITF TRPM1 HTS)
Cn1nc(-c2ccc(Cl)cc2)cc1NC(=O)CC(C)(C)CC(=O)O	Wnt act 40.8 (no result: esBAF inh, MITF TRPM1 HTS, Statin myotox sup)
COC(=O)c1nc2cc(C)ccn2c1F	none (no result: MITF TRPM1 HTS)
O=C(Nc1ccc(Br)cc1)c1cccc(N2C(=O)CCC2=O)c1	none
Cc1cc(C)cc(Oc2coc3cc(OC(=O)c4cccnc4)ccc3c2=O)c1	none (no result: esBAF inh, Statin myotox sup)
CO[C@H](CN(C)S(=O)(=O)c1ccc(C)cc1)[C@@H](C)CN(Cc1ccccc1Cl)[C@H](C)CO	none (no result: Wnt act, FXN GAA850 act, MITF TRPM1 HTS)
CCCNC(=O)c1ccc(CNc2c(N3CCC(C(=O)OCC)CC3)c(=O)c2=O)cc1	Statin myotox sup 133.4 (no result: Wnt act)
C[C@H](CO)N1C[C@H](C)[C@@H](CN(C)Cc2cccc(C(=O)O)c2)Oc2cc(C#CCC3CCCC3)ccc2S1(=O)=O	none (no result: Wnt act, FXN GAA850 act, MITF TRPM1 HTS)
CC(C)CNS(=O)(=O)c1ccc(C(=O)Nc2ccc3c(c2)OCCO3)cc1	esBAF inh 91 (no result: Wnt act)
Clc1ccc(-c2cc(COc3ccccc3)on2)cc1	esBAF inh 50.5
CC=Cc1ccc2n(c1=O)C[C@H]1[C@H](CO)[C@@H](C(=O)NCC)[C@@H]2N1Cc1cccc(Cl)c1 (mixture of isomers)	none (no result: Wnt act, FXN GAA850 act, MITF TRPM1 HTS)
CC(=O)Nc1ccc(S(=O)(=O)Oc2ccc(N3C(=O)C4CCCCC4C3=O)cc2)cc1 (configuration not stated)	Statin myotox sup 124.0
Cc1ccc(NC(=S)NC(=O)C2CC2)c(C)c1	esBAF inh 50
COc1ccc2nc(/N=C(\N)NC(=O)N3c4ccccc4Sc4ccccc43)nc(C)c2c1	none (no result: esBAF inh, Statin myotox sup)
C[C@H](CO)N1C[C@H](C)[C@@H](CN(C)C(=O)Nc2cccc3ccccc23)OCCCC[C@H](C)Oc2ccc(NS(=O)(=O)c3ccc(Cl)cc3)cc2C1=O	Statin myotox sup inconclusive (no result: Wnt act, FXN GAA850 act, MITF TRPM1 HTS)
COc1ccc(OCc2cc(C(=O)N3CCOCC3)no2)c(Cl)c1	Wnt act 34, MITF TRPM1 HTS inconclusive
COc1ccc2nc3sc(C(=O)NCCN4CCc5ccccc5C4)cc3cc2c1	esBAF inh 89
Cc1ccccc1-c1noc(-c2ccccc2F)n1	esBAF inh 67, MITF TRPM1 HTS 107
O=C(/C=C/c1cccc([N+](=O)[O-])c1)c1ccco1	none
Cc1ccc2cc3cc(C(=O)NC4CCCCC4)oc3nc2c1	esBAF inh 47
C[C@H]1CN([C@@H](C)CO)C(=O)c2cc(/C=C/c3ccccc3)cnc2O[C@H]1CN(C)Cc1cncnc1	none (no result: Wnt act, FXN GAA850 act, MITF TRPM1 HTS)
Cc1noc(C)c1S(=O)(=O)Nc1ccc2c(c1)C(=O)N([C@H](C)CO)C[C@@H](C)[C@@H](CN(C)C(=O)NC1CCCCC1)OCCCC[C@@H](C)O2	none (no result: Wnt act, FXN GAA850 act, MITF TRPM1 HTS)
O=C(CNS(=O)(=O)c1ccc(F)cc1)Nc1ccccc1	none
COc1ccc(NC(=O)c2cnc3sccn3c2=O)cc1	Wnt act 41.9 (no result: esBAF inh, Statin myotox sup)
Cc1ccc(S(=O)(=O)NC(CC(=O)N2CCOCC2)c2ccco2)cc1 (configuration not stated)	none
COc1cccc(C#Cc2cnc3c(c2)C(=O)N([C@@H](C)CO)C[C@@H](C)[C@H](CN(C)C(=O)C2CC2)O3)c1	none (no result: Wnt act, FXN GAA850 act, MITF TRPM1 HTS)
COc1ccc(C(=O)COC(=O)c2ccco2)cc1	esBAF inh 49 (no result: Wnt act)
Cc1cc(C(F)(F)F)c2sc(N)nc2n1	Statin myotox sup 84.8 (no result: MITF TRPM1 HTS)
CS(=O)(=O)N1[C@@H]2Cn3c(ccc(C4=CCCC4)c3=O)[C@H]1[C@@H](C(=O)N1CCCCC1)[C@@H]2CO	none (no result: Wnt act, FXN GAA850 act, MITF TRPM1 HTS)
CN1C(=O)c2cc(NC(=O)c3ccc(F)cc3)ccc2OC[C@@H]2O[C@H](CC(=O)NC3CCC3)CC[C@H]21	none (no result: Wnt act, FXN GAA850 act, MITF TRPM1 HTS)
CCOc1cccc(/C=C/c2ccc3cccc(O)c3n2)c1O	esBAF inh 87, Wnt act 48
Cc1ccc(C(=O)NCc2ccc3c(c2)OCO3)cc1Cl	none (no result: MITF TRPM1 HTS)
CC(C)NC(=O)N(C)C[C@H]1Oc2c(NS(=O)(=O)c3cccs3)cccc2C(=O)N([C@@H](C)CO)C[C@H]1C	none (no result: Wnt act, FXN GAA850 act, MITF TRPM1 HTS, Statin myotox sup)
CO[C@H]1CN(C)C(=O)c2ccc(NC(=O)Nc3cc(F)ccc3F)cc2OC[C@@H](C)N(C(=O)c2cnccn2)C[C@@H]1C	none (no result: Wnt act, FXN GAA850 act, MITF TRPM1 HTS)
O=C(COc1ccc(S(=O)(=O)N2CCOCC2)cc1)NCCCn1ccnc1	none
C=CCOn1c(=O)c(-c2cc3ccccc3o2)[n+]([O-])c2ccccc21	esBAF inh 54 (no result: Wnt act)
Nc1nnnn1NCc1cccc(OCc2ccccc2)c1	Statin myotox sup 104.2
CC(=O)O/N=C(\N)c1ccc(-c2csnn2)cc1	esBAF inh 54
Cc1ccc(C(CC(=O)c2ccco2)SCCO)cc1 (configuration not stated)	Wnt act 37.0
Cc1ccc(NC(=O)CC2SC(=O)N(c3ccccc3)C2=O)cc1 (configuration not stated)	Wnt act 32.5 (no result: esBAF inh, Statin myotox sup)
COc1ccc(S(=O)(=O)N2CCOCC2)cc1NC(=O)c1ccc(Cl)cc1	none
Nc1nc(-c2cc(-c3ccccc3)no2)cs1	Wnt act 46, MITF TRPM1 HTS 88
CCn1c(=O)c(C(=O)NCc2ccc(Cl)cc2)c(O)c2ccccc21	Wnt act 43.1 (no result: MITF TRPM1 HTS)
Cc1ccc(Nc2ncc3c(n2)CC(C)CC3=O)c(C)c1 (configuration not stated)	Wnt act 52.0 (no result: esBAF inh, MITF TRPM1 HTS, Statin myotox sup)
CN1C(=O)c2cc(NC(=O)Nc3ccccc3)ccc2OC[C@H]2O[C@@H](CC(=O)O)CC[C@@H]21	none (no result: Wnt act, FXN GAA850 act, MITF TRPM1 HTS)
CN1/C(=C\C(=O)c2cccnc2)Sc2ccccc21	none (no result: esBAF inh, Wnt act, Statin myotox sup)
O=C(CNc1ccccc1)Nc1ccc(F)cc1	esBAF inh 52 (no result: Wnt act)
C[C@H]1CCC(=O)N(CCSc2ccc(Br)cc2)CC1	esBAF inh 53
CCc1sc(C(=O)Nc2cccnc2)cc1Br	esBAF inh 50
FC(F)(F)c1nc2ccccc2n2c(-c3ccc(Cl)cc3Cl)nnc12	Statin myotox sup 83.9 (no result: Wnt act)
CC(C)C[C@@H](CSc1ccccc1)N1CCN(CC(C)C)CCC1=O	esBAF inh 49.5, Wnt act 43.2, MITF TRPM1 HTS 103.5
O=C(C1CCC1)N1CCCCN2[C@H](CO)[C@@H](c3ccc(-c4cccc(F)c4)cc3)[C@@H]2C1	none (no result: Wnt act, FXN GAA850 act, MITF TRPM1 HTS)
CC1CCCN(CCCOc2ccc(Cl)cc2Br)C1 (configuration not stated)	none (no result: esBAF inh, Statin myotox sup)
Cc1ccc(S(=O)(=O)Nc2cccc3c2O[C@@H](CN(C)Cc2ccc(Cl)c(Cl)c2)[C@@H](C)CN([C@H](C)CO)C3=O)cc1	none (no result: Wnt act, FXN GAA850 act, MITF TRPM1 HTS)
COc1ccc(CNC(=O)C2CC(c3cccc([N+](=O)[O-])c3)=NO2)cc1 (configuration not stated)	esBAF inh 54.0
